Screening results from PubChem BioAssay.
CR mimetic SO: yeast age-related superoxide inhibition as caloric restriction mimetic. S. cerevisiae aged cells, superoxide DHE fluorescence; active compounds read low. superoxide response (% of plate mean), % at 10 µM. hit rate 0.18% among 330,000;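 active means superoxide response under a set limit, about three screen SD below normal, cut at about 65% in these data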;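 further: yeast aged for seven days with compound at 30 °C before DHE staining; 100% = average MFI of all compound-treated wells on the plate with controls excluded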
V-ATPase pH: yeast V-ATPase proton transport regulation by pHLuorin; S. cerevisiae, pHLuorin cytosolic pH fluorescence; response, % at 10 µM; hit rate 0.37% among 350,000; AID 504577; in the data active means response mostly above about 7.3%, no sharp cut-off; inactive means mostly below about 5.4%; further: actives read high
H9c2 protect: protects H9c2 cardiomyocytes from peroxide injury; H2O2 injury protection, ATPLite, 2 h; protection from H2O2 cell death, % at 20 µM; hit rate 0.63% among 360,000;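 active means compounds giving at least 50% protection of heart cells from peroxide-induced death in the single-dose screen, raw or plate-pattern-corrected value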;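 further: 0% = DMSO wells with peroxide and 100% = DMSO wells without peroxide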
p-CIP stab down: p/CIP protein destabilization; F442A p/CIP-EGFP cells, EGFP fluorescence, 16 h; decrease of EGFP signal, % at 10 µM; Q05BA5; hit rate 0.01% among 290,000;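 active means EGFP signal decrease of at least 30% at 10 µM or well 3 SD below plate mean, unless failing retest; inactive means the rest, including hits failing retest or dose response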
Target sequence (Q05BA5 1-1403): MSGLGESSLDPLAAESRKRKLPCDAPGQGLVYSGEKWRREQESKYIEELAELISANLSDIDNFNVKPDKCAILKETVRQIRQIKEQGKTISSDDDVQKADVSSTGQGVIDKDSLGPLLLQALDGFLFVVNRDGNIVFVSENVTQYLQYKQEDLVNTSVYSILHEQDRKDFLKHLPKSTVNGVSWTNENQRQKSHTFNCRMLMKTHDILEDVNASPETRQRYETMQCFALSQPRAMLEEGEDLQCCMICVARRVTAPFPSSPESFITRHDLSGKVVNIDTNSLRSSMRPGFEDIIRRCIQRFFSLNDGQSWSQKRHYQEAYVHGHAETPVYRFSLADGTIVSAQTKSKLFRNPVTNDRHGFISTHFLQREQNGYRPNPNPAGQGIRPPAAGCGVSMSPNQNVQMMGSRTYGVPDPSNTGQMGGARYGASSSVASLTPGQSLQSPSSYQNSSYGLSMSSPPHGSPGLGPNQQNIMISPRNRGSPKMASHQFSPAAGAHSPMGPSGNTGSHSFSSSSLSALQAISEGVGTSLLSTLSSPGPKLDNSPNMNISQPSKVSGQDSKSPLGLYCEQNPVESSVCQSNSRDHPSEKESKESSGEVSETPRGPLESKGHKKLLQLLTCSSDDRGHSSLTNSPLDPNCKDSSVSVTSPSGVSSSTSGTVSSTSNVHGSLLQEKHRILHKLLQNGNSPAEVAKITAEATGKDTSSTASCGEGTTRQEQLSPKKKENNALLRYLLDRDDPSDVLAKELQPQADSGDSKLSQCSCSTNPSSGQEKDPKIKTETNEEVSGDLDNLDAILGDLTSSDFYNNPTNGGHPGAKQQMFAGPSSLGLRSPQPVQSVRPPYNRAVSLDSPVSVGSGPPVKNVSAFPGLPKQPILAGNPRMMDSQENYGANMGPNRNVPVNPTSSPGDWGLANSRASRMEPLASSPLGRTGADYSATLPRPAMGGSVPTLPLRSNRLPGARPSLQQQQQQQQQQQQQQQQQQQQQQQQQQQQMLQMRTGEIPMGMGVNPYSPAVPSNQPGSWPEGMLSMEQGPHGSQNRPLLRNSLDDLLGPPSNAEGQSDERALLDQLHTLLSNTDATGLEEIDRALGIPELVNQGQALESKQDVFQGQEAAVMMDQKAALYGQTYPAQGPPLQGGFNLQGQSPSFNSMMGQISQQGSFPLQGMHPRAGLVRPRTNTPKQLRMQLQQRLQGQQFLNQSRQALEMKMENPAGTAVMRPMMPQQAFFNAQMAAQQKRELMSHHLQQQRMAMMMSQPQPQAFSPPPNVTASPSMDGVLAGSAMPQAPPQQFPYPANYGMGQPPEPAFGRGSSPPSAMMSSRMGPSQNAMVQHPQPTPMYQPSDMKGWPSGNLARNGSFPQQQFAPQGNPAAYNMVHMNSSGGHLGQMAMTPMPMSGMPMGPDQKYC
beta cell repl: inducers of beta-cell replication in MIN6 cells; MIN6 cells proliferation, ATPlite luminescence, 48 h; cells starved in 0.2% serum; 100% = growth in 10% serum; proliferation, % at 10 µM; hit rate 0.29% among 330,000; AID 2380;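 active means compounds whose signal lies at least 3.5 SD above the mean of all wells on their plate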;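 further: 0% = DMSO-treated cells in low-serum medium and 100% = 10% serum control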
HSV augment: increases HSV replication in cells. hit rate 0.005% among 220,000. HSV replication augmentation in cells, fold increase. maximum fold increase; in the data active means maximum fold increase above about 1.5; tested in PC3 cells
VATPase regulator: regulators of yeast V-ATPase proton transport | shares compounds with V-ATPase pH | S. cerevisiae pHLuorin cytosolic pH | response, % at 10 µM | hit rate 2% among 980 | AID 602197; in the data active means response above about 24%;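 further: plate controls were vehicle wells for no effect and positive control wells for full effect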
Active calls of the source: *; i = inactive; x = no result given. Sampled rows, rich in hits. Any-hit rate of the full collection: about 1.4%.

SMILES	CR mimetic SO	V-ATPase pH	H9c2 protect	p-CIP stab down	beta cell repl	HSV augment	VATPase regulator
CCC(=O)C1CCCN(C(=O)c2cccc(OC3CCN(S(C)(=O)=O)CC3)c2)C1 (configuration not stated)	100.7	12.1*	5.9	-0.7	-0.5	x	-0.6
Fc1cccc(Cl)c1CNn1cn[nH]c1=S	96.0	11.2*	4.3	-3.2	0.3	i	4.5
CC1=C(C(=O)N(C)C)CC(CC(=O)NCCCN(C)C)C(=O)N1Cc1ccccc1 (configuration not stated)	x	1.9	1.0	x	x	x	x
COc1cc(C(=O)NCCOc2cccc3cccnc23)cc(OC)c1OC	93.0	15.3*	-0.9	-3.5	0.3	i	-0.6
Cc1ccc(-c2nn3nnnc3c3ccccc23)cc1C	99.4	7.7*	3.2	0.6	1.1	i	-1.9
O=C(/C=C/c1ccc2c(c1)OCO2)NCCS(=O)(=O)N1CCN(c2ccccc2)CC1	x	2.1	-2.2	x	x	x	x
COC(=O)C1=NNC(C(=O)OC)C1c1ccccc1 (configuration not stated)	x	16.9*	-0.9	x	x	x	-0.7
COc1cccc(N(CC(=O)NC2CCCC2)C(=O)CCC(=O)Nc2cc(C)on2)c1	89.6	0.2	2.2	-7.7	-1.4	x	x
Cc1ccc(C)c(S(=O)(=O)NCCN2CCOCC2)c1	111.5	-2.8	1.2	7.6	-1.7	x	x
O=C1c2ccccc2NC(c2cccc([N+](=O)[O-])c2)N1O (configuration not stated)	84.5	-2.4	24.8	-12.8	-1.1	x	x
CCOC(=O)c1c(CSc2ccc(C)cc2)oc2ccc(O)cc12	95.9	1.0	-15.5	-3.2	-5.9	i	x
O=[N+]([O-])c1ccc(-n2nnnc2CN2CCOCC2)cc1	106.4	0.7	8.8	12.4	-0.8	i	x
Cc1ccc(C(=O)C2CCOC(C)(C)C2)cc1 (configuration not stated)	92.2	11.8*	11.8	-13.2	-0.4	i	-2.3
O=C(Cc1c(Cl)cccc1Cl)OCC(=O)N1CCOCC1	101.1	12.8*	4.7	x	-2.2	x	3.1
CCOC(=O)C1(C)CCCN(C(=O)c2c(-c3ccccc3)noc2C)C1 (configuration not stated)	x	x	3.9	x	x	x	x
O=C(CCNS(=O)(=O)c1ccccc1)OCc1ccc([N+](=O)[O-])cc1	x	1.4	-11.3	x	x	x	x
O=C(Cc1ccc([N+](=O)[O-])cc1)Nc1cccc(C(F)(F)F)c1	86.4	11.8*	-13.9	-13.0	-2.2	i	-2.0
O=C1NC(=S)S/C1=C\c1coc2ccccc2c1=O	129.9	52.0*	-6.1	-7.4	-1.9	i	-0.3
COc1ccc(N2C(=O)C(CN3CCN(C)CC3)C2c2ccccc2)cc1 (configuration not stated)	109.9	-3.6	2.1	-1.2	-2.7	i	x
O=C(CN1C(=O)NC2(CCCCC2)C1=O)NCc1cccs1	85.5	-0.9	15.7	-8.2	2.8	i	x
O=C(O)c1cc(NC(=O)c2ccc3c(c2)C(=O)N(Cc2ccccc2)C3=O)cc(C(=O)O)c1	113.0	7.6*	2.2	6.4	-1.2	x	-1.7
CN(CCCn1cnc2c(OCc3ccccc3)ncnc21)Cc1ccco1	x	-0.5	-8.2	x	x	x	x
COc1ccc(S(=O)(=O)/N=C2/C=CC(=O)C(C)=C2C)cc1	108.5	-0.6	-3.0	3.6	-0.6	i	x
C=C1C(=O)O[C@@]23[C@H]1CC[C@@H](C)[C@@H]2CC[C@@]1(C)O[C@@H]31	100.4	23.1*	-7.8	x	4.1	x	0.1
CN(CC(=O)Nc1ccc(F)cc1[N+](=O)[O-])Cc1ccccc1	83.8	7.9*	-6.7	10.8	4.6	i	-0.4
SMILES	CR mimetic SO	V-ATPase pH	H9c2 protect	p-CIP stab down	beta cell repl	HSV augment	VATPase regulator
COc1ccc(C2=NS(=O)(=O)N(C)C(C(=O)NC3CCCCC3)=C2)cc1	109.1	11.4*	-12.3	-2.3	-2.2	x	-4.5
Cc1sc(-c2ccccn2)nc1OC(=O)c1ccc(F)cc1F	91.3	10.9*	4.8	-2.2	x	i	0.8
NNC(=O)COc1cccc(C(F)(F)F)c1	100.7	11.9*	-4.4	-23.3	-0.6	i	2.6
O=C(CN1CCCC1)N/N=C/c1c(O)ccc2ccccc12	100.4	-2.9	49.2	-0.8	-4.7	x	x
CCOc1ccc(Br)cc1/C=N/O	88.8	4.7	2.1	-1.9	-3.3	i	x
O=C(Oc1ccc2ccccc2c1Br)N1CCCCCC1	107.8	-10.2	-20.3	-0.9	-1.8	i	x
O=S(=O)(c1ccc(F)cc1)N1CCN(CC(O)COCC2CCCO2)CC1 (configuration not stated)	x	9.8*	-1.8	x	4.0	x	0.3
O=C1NC(=S)S/C1=C\c1coc2ccc(O)cc2c1=O	99.7	0.1	-5.0	-10.0	-2.3	i	x
Cc1cc(C)c(C#N)c(SCc2ccc(F)cc2)n1	99.9	-2.7	-6.4	-16.9	0.8	i	x
Cc1cs/c(=N\N=C2CCCCC2)n1Cc1ccco1	95.7	-1.7	-6.2	11.0	-2.5	i	x
NNC(=O)CNC(=O)c1cccc(Br)c1	104.8	25.7*	-2.0	-7.9	0.0	i	-5.9
Cc1nc(C)c(-c2ccc(SCc3ccccc3C)nn2)s1	95.8	10.3*	-3.4	-12.2	-1.3	x	2.0
Cc1ccc(NC(=O)c2ncn(CCCN3CCN(c4ccccn4)CC3)n2)cc1C	x	12.7*	3.5	x	x	x	1.5
C=CC[C@@H](CC(=O)N[C@@H](CO)Cc1ccccc1)C(=O)NC[C@H](OC(=O)[C@@H](CC=C)Cc1ccc(F)cc1)c1ccccc1	104.0	1.7	32.5	x	1.8	x	x
N/C(=N\OC(=O)Cc1ccccc1[N+](=O)[O-])c1cccc(Br)c1	108.7	13.5*	-2.9	3.6	-3.0	i	-2.6
COc1ccc(N(CC(=O)Nc2cccc3ccccc23)S(C)(=O)=O)cc1	100.9	8.5*	-6.5	-79.9	-1.0	x	-0.7
CC(C)Oc1cc(F)ccc1-c1cc(C(=O)NCCc2ccncc2)[nH]n1	x	x	3.9	x	x	x	x
Cn1cccc1Cc1nnc(SCC(=O)Nc2ccc3c(c2)OCO3)n1-c1ccc(F)cc1	93.6	0.1	10.0	-6.5	2.3	i	x
Cc1ccc(C(=O)OCC(=O)NCc2cccc(Cl)c2)cc1S(=O)(=O)N1CCCCC1	x	-0.6	-8.2	x	-6.4	x	x
CC(C)(C)c1ccc(OCCC(=O)Nc2ccc(N3CCOCC3)cc2N2CCOCC2)cc1	90.0	-1.1	-1.5	x	-3.9	x	x
